# Laboratory results from PMC7862700, “An all-to-all approach to the identification of sequence-specific readers for epigenetic DNA modifications on cytosine”.
# Experiments:
# Test in all cases: DAPPL (digital affinity profiling via proximity ligation, sequencing); 10 mM Tris-HCl pH 7.5, 50 mM NaCl, 1 mM DTT, 4% glycerol, room temperature, 30 min; GST-TFs on glutathione beads, 16-mer random dsDNA library, 0.1% formaldehyde crosslink after washing; high values mean tight binding
# FEV = target: T1, FEV (Homo sapiens, UniProt Q99581 1-238); conditions: protein: recombinant; tags: N-terminal GST; dsDNA, one strand shown
# T1 sequence: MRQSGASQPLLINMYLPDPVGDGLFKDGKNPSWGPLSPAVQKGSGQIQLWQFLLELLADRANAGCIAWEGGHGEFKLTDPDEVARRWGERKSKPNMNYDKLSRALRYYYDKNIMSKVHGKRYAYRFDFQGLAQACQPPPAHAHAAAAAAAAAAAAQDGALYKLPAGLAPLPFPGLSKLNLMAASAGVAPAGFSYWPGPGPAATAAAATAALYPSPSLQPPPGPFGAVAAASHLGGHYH
# Method in brief: (§1)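 Sequencing on an Illumina NextSeq500 followed washing, crosslinking with 0.1% formaldehyde, proximity ligation (BsaI/T4 ligase, 1 h, 37 °C) and PCR amplification of pools that had been incubated for 30 min at room temperature with 200 nmole of a random double-stranded 16-mer DNA library in Tris/NaCl/DTT/glycerol buffer. Each pool held DNA-barcoded human transcription factors, expressed in yeast as GST fusions and captured on glutathione beads, plus a tag-only sample. Binding signal is a hexamer's read frequency for a factor divided by its frequency in the tag-only sample.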
# ETV5 = ETV5 (Homo sapiens, UniProt P41161 1-510); conditions: protein: recombinant; tags: N-terminal GST; dsDNA, one strand shown
# Sequence of ETV5 (P41161 whole entry): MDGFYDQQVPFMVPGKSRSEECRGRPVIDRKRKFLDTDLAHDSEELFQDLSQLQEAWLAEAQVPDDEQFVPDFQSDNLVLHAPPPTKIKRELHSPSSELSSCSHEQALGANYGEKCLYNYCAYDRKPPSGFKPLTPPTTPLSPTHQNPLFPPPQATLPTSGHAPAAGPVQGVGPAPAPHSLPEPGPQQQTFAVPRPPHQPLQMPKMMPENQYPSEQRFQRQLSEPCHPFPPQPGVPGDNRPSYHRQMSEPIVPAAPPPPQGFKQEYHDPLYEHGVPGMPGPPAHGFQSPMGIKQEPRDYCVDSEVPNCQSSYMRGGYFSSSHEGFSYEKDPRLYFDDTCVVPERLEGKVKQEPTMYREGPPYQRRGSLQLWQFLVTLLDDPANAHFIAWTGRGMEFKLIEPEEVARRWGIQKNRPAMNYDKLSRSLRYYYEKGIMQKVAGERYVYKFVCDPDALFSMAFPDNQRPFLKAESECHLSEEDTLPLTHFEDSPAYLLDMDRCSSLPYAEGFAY
# Method in brief: as §1
# HSF1 = HSF1 (Homo sapiens, UniProt Q00613 1-529); conditions: protein: recombinant; tags: N-terminal GST; chain copies: 3; dsDNA, one strand shown
# Sequence of HSF1 (Q00613 whole entry): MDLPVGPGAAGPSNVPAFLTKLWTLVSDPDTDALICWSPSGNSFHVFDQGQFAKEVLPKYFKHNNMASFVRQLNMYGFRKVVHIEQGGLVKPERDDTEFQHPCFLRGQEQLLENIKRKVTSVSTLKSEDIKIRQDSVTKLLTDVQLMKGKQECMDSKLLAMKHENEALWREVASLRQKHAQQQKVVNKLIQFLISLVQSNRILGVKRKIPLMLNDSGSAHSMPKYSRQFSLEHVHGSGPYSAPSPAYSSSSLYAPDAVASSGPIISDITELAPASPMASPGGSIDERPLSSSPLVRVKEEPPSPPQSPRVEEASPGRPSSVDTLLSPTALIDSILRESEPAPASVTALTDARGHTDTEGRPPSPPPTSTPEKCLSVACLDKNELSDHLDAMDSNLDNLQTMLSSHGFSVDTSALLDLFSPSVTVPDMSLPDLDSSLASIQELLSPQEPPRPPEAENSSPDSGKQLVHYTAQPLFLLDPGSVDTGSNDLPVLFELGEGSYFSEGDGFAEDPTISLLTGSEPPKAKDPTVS
# Method in brief: as §1
# SPIC = target: T2, SPIC (Homo sapiens, UniProt Q8N5J4 1-248); conditions: protein: recombinant; tags: N-terminal GST; dsDNA, one strand shown
# T2 sequence: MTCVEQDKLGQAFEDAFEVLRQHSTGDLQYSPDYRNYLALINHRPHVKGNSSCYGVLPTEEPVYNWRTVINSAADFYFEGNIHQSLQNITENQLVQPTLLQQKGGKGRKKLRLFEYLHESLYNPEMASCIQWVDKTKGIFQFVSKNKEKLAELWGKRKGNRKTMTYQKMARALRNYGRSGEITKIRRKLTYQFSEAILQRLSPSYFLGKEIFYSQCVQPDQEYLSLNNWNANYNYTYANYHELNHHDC
# Method in brief: as §1
# ELF4 = ELF4 (Homo sapiens, UniProt Q99607 1-663); conditions: protein: recombinant; tags: N-terminal GST; dsDNA, one strand shown
# Sequence of ELF4 (Q99607 whole entry): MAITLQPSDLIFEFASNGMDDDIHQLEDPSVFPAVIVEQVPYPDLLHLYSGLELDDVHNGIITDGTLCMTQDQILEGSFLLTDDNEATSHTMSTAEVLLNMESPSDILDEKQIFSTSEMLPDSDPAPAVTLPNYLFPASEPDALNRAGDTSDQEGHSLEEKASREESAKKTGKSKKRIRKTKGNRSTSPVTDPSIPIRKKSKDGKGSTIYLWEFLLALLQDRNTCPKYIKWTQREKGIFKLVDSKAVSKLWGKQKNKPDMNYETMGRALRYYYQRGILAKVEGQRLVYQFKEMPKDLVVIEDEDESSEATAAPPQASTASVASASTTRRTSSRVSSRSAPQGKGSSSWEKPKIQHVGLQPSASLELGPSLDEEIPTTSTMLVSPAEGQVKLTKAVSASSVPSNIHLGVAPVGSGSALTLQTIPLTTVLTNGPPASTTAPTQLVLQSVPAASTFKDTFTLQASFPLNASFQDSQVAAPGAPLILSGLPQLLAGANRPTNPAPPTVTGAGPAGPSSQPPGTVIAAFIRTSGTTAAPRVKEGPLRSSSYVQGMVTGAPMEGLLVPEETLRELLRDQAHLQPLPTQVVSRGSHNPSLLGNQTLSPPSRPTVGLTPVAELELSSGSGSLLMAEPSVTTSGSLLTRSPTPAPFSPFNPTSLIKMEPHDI
# Method in brief: as §1
# ELK4 = target: T3, ELK4 (Homo sapiens, UniProt P28324-2 1-405); conditions: protein: recombinant; tags: N-terminal GST; dsDNA, one strand shown
# T3 sequence: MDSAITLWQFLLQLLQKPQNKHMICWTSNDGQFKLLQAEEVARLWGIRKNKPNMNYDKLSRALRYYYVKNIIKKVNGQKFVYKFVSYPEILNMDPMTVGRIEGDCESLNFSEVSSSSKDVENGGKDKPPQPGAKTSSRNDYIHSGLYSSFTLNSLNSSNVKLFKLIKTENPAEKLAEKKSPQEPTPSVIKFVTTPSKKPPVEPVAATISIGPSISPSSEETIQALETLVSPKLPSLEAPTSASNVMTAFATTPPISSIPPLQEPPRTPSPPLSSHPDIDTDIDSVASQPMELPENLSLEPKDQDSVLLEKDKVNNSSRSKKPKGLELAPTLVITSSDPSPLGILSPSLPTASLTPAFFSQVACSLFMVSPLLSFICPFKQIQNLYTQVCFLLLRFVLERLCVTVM
# Method in brief: as §1
# ETV2 = target: T4, ETV2 (Homo sapiens, UniProt O00321 1-342); conditions: protein: recombinant; tags: N-terminal GST; dsDNA, one strand shown
# T4 sequence: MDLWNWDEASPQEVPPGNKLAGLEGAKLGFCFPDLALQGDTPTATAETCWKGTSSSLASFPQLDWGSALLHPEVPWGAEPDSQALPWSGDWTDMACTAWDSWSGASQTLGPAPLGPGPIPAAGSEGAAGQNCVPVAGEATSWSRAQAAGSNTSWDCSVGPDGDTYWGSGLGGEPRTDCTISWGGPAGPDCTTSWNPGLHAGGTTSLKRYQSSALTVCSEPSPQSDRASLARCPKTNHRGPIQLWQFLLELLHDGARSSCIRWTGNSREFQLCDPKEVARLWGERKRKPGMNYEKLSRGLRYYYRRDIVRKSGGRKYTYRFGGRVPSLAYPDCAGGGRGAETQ
# Method in brief: as §1
# ELF3 = target: T5, ELF3 (Homo sapiens, UniProt P78545 1-371); conditions: protein: recombinant; tags: N-terminal GST; dsDNA, one strand shown
# T5 sequence: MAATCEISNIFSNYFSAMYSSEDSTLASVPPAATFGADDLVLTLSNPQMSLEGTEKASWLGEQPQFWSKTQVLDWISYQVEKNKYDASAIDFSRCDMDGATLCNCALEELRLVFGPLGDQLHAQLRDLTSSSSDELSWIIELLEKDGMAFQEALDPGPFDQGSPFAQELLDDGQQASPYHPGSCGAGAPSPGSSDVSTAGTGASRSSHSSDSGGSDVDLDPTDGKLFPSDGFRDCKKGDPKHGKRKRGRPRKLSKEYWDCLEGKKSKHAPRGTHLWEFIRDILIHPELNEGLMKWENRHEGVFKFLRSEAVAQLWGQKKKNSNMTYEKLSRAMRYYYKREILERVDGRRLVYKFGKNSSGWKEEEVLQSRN
# Method in brief: as §1
# CRX = CRX (Homo sapiens, UniProt O43186 1-299); conditions: protein: recombinant; tags: N-terminal GST; dsDNA, one strand shown
# Sequence of CRX (O43186 whole entry): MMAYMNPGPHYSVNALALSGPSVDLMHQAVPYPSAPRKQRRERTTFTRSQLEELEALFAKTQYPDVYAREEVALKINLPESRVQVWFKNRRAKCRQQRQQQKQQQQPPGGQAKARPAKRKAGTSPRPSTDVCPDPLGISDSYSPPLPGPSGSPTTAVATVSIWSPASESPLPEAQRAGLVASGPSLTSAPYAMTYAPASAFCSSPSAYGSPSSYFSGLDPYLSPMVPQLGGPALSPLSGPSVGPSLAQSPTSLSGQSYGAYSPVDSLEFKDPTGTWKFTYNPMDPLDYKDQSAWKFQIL
# Method in brief: as §1
# ETV1 = ETV1 (Homo sapiens, UniProt P50549 1-477); conditions: protein: recombinant; tags: N-terminal GST; dsDNA, one strand shown
# Sequence of ETV1 (P50549 whole entry): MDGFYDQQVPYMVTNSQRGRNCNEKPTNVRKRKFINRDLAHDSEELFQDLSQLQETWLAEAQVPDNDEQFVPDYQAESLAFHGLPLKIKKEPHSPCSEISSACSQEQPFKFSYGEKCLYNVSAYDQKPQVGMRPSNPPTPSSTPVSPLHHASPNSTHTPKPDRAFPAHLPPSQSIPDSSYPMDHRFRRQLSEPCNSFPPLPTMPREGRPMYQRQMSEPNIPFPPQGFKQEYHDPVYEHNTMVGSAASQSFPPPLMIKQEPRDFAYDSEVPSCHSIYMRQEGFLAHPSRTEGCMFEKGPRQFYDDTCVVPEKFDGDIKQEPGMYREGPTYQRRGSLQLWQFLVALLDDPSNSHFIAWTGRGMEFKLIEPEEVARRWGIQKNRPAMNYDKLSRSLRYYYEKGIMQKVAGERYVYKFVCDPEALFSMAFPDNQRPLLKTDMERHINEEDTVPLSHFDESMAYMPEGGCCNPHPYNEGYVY
# Method in brief: as §1
sequence,measurement,setting,value
TCCGCC,binding signal,FEV,"1.88 fold enrichment (6-mer frequency, TF over GST control)"
same,binding signal,ETV5,"1.69 fold enrichment (6-mer frequency, TF over GST control)"
same,binding signal,HSF1,"1.04 fold enrichment (6-mer frequency, TF over GST control)"
same,binding signal,SPIC,"1.69 fold enrichment (6-mer frequency, TF over GST control)"
same,binding signal,ELF4,"1.55 fold enrichment (6-mer frequency, TF over GST control)"
same,binding signal,ELK4,"1.45 fold enrichment (6-mer frequency, TF over GST control)"
same,binding signal,ETV2,"1.48 fold enrichment (6-mer frequency, TF over GST control)"
same,binding signal,ELF3,"1.6 fold enrichment (6-mer frequency, TF over GST control)"
same,binding signal,CRX,"1.05 fold enrichment (6-mer frequency, TF over GST control)"
same,binding signal,ETV1,"1.59 fold enrichment (6-mer frequency, TF over GST control)"
